This test has as its target Solute carrier family 2, facilitated glucose transporter member 1 (Homo sapiens) (UniProt P11166). Description: ST_JUDE_LEISH: Cytotoxicity at 2uM final concentration against transgenic Leishmania Mexicana promastigotes LmGLUT1 that are glucose transport deficient and complemented with the human glucose transporter GLUT1. Activity is measured by DNA content using SYBR green in vitro. The format is functional.
Sequence of Solute carrier family 2, facilitated glucose transporter member 1 (Homo sapiens) (P11166 whole entry): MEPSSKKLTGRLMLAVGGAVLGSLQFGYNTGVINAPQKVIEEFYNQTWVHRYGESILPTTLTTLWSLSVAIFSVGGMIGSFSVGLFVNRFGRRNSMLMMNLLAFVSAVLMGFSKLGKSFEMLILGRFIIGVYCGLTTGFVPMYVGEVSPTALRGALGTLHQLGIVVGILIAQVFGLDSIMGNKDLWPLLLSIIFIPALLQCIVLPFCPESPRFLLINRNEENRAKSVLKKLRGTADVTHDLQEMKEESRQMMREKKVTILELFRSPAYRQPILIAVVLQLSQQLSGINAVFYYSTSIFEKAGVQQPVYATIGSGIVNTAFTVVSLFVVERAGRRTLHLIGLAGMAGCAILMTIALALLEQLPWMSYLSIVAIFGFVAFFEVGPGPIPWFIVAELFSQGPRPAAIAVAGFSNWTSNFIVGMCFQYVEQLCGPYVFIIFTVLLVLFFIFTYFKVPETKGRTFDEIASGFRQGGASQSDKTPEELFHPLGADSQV
As to `Oc1ccc(CCNc2nc(NCCCOc3ccccc3-c3ccc(C(F)(F)F)cc3)nc(N3CCNCC3)n2)cc1`, the inhibition was -0.03%.

Consider `O=C(Nc1ccc(C(=O)Oc2ccc3ccccc3c2)cc1)N[C@@H](Cc1ccc(O)cc1)C(=O)NC1CCN(Cc2ccc(O)cc2)C1` (stereo not given in full), for which the inhibition came to 0.75%. In the case of `Cc1ccc2[nH]c(C)c(Br)c(=O)c2c1`, the inhibition is -1%. Take `COC(=O)c1cc(OC2CCOC2=O)cc2c1OC(C)(C)O2` (stereo not given): the inhibition is 10.9%. Turning to `COc1ccc(CNC2Cc3ccccc3C2)cc1-c1cccc(S(=O)(=O)NCCN2CCCC2)c1`, the inhibition was determined as 4.54%. For `Cc1cc(-c2ccc(S(=O)(=O)Nc3cc4c(cc3OC(C)C)CCN(C)CC4)cc2)ccc1Cl`, the inhibition was -2.82%.

On to `C=C[C@]1(C)C[C@@H](OC(=O)c2cncn(COC)c2=O)[C@]2(C)[C@H](C)CC[C@]3(CCC(=O)[C@H]32)[C@@H](C)[C@@H]1O`, for which the inhibition is -0.03%.

With `Cc1cccc(Cl)c1Nc1nnc(-c2cccc(C(=O)NC[C@@H]3CC[C@H]4C[C@@H]3C4(C)C)c2)o1`, the inhibition was 10.6%. For `CCCC(=O)Nc1ccc(Cl)c(NC(=O)COc2cc(C)ccc2C(C)C)c1`, the inhibition came to 9.77%. As to `CCNc1cc(C(=O)N[C@@H](Cc2ccccc2)[C@H](O)CNC(C)(C)CCCC(C)C)cc(N2CCCC2=O)c1`, the inhibition turned out to be 2.43%.

On to `FC(F)(F)c1ccc2[nH]c(-c3cccc(-c4ccc(CNCCc5ccncc5)cc4)c3)nc2c1`, for which the inhibition stood at 1.9%. In the case of `CC(=O)c1ccc(S(=O)(=O)N2CCC(C(=O)Nc3ccccc3N3CCCC3)CC2)cc1`, the inhibition was 0.87%. Regarding `O=C(N[C@@H](CC1CCCCC1)C(=O)NC1CCCc2ccccc21)c1ccc(O)c(-c2ccc(Cl)c(Cl)c2)c1` (stereo not given in full), the inhibition was 1.23%. As for `O=C(Cn1c(CCc2cccc(F)c2F)cc(=O)c2ccccc21)N(Cc1ccc(-c2ccc(C(F)(F)F)cc2)cc1)C1CCN(CCN2CCOCC2)CC1`, the inhibition worked out at 1.92%.

For `CC(C)NCc1ccc(-c2cccc(NC(=O)c3ccc(Cl)cc3)c2)cc1`, the inhibition is 8.23%. Turning to `COc1cc2ncnc(Nc3ccc4nc(-c5ccccc5)[nH]c4c3)c2cc1OC`, the inhibition came out at 4.22%.

With `Cc1cccc2nc(-c3cccc(-c4ccc(C(=O)N5CCCCC5C(C)O)cc4)c3)[nH]c12` (stereo not given), the inhibition is 4.05%. `Clc1cc(Nc2ncnc3cc(C#C[C@H]4CCCN4)sc23)cc2nc(Cc3ccccc3)[nH]c12`: the inhibition was 1.94%.

On to `CC(Nc1cc(-c2ccccn2)nc(-c2ccccn2)n1)c1ccccc1` (stereo not given), for which the inhibition was determined as 23.4%. `Cc1cc(NCCC(=O)NCCc2ccccc2)nc(NCCc2ccc(F)cc2)n1`: the inhibition amounted to 2.76%. `c1cncc(CCNCc2ccc(-c3ccc(CNC4Cc5ccccc5C4)cc3)cc2)c1`: the inhibition is 5.14%. On to `Clc1ccccc1OCc1ccccn1`, for which the inhibition was determined as 3.19%. With `COc1cc(CN2CCC(N3CCc4cc(NC(=O)c5cc(C)on5)ccc43)C2)ccc1F` (stereo not given), the inhibition was determined as 2.18%.

For `O=C(CCCCCNC(=O)c1ccc(O)c(-c2cccc(C(F)(F)F)c2)c1)NCCN1CCCCC1`, the inhibition came out at 5.39%. Regarding `CN(C)c1ccc(CN2CCC(NC(=O)c3ccc(-c4cccc(C(F)(F)F)c4)s3)CC2)cc1`, the inhibition amounted to 1.92%. As to `CC1CN(c2cnn(C/C=C/c3ccc(NC(=O)c4ccc5nonc5c4)cc3)c(=O)c2Cl)CC(C)N1` (stereo not given), the inhibition is 4.72%.

Take `COCCNCc1ccc(-c2ccccc2CNC2CCN(Cc3ccccc3)CC2)cc1`: the inhibition stood at 1.97%.

For the molecule `O=C(Nc1cccc(F)c1)N1CCC(CN2CCOC(c3ccccc3)(c3ccccc3)C2)CC1`, the inhibition turned out to be 3.49%. For the molecule `O=S(=O)(NC1=NCCC1)c1cccc(Nc2nc(C(F)(F)F)nc3ccccc23)c1`, the inhibition is -1.06%. For the molecule `COC(=O)CCCCCOc1cc(Cc2cnc(N)nc2N)cc(OC)c1OC`, the inhibition was -0.5%.

As for `C=CCCCNCC(NCCCNc1cc(=O)c2ccccc2[nH]1)c1cc(Br)cc(Br)c1` (stereo not given), the inhibition is -2.22%. Consider `N=c1c(C(=O)NCc2ccccc2)cc2c(=O)n3ccccc3nc2n1CCc1ccccc1`, for which the inhibition is 3.5%. Regarding `Nc1nccc2ccc(-c3ccc(Oc4ccccc4)cc3)cc12`, the inhibition came out at 14.9%. `Oc1cc(NC[C@@H]2CCC[C@@H]2NCc2ccc(Cl)c(Cl)c2)nc2ccccc12`: the inhibition was 9.21%. In the case of `COc1ccc(NC(=O)[C@H](Cc2ccccc2)Nc2nc(NCCN3CCCC3)ncc2C)cc1`, the inhibition was 1.71%. `Cc1cc(N[C@@H](Cc2ccccc2)C(=O)NCCOc2ccccc2)nc(NCc2ccccc2C)n1`: the inhibition was 7.28%. On to `O=C(Nc1cccc(CN2CCCN(Cc3ncc[nH]3)CC2)c1)c1ccc2ccccc2c1`, for which the inhibition is -2.43%.

Take `O=C(NC1CCN(Cc2ccccc2)CC1)c1cc(-c2ccncc2)nc2ccc(Cl)cc12`: the inhibition turned out to be 4.96%.

As for `Cc1cc(N[C@@H](Cc2ccccc2)C(=O)NCCc2ccccc2)nc(NCCc2ccccc2)n1`, the inhibition came out at 4.48%. As for `O=C(NCC(c1ccc(C(F)(F)F)cc1)N1CCCC1)c1cc(-c2ccncc2)c(-c2cccc(O)c2)o1` (stereo not given), the figure is 0.81%.

As a reminder, the inhibition is the drop in the measured response relative to a control, in per cent.
